# This is a sample that favours compounds with a hit; in the whole collection about 4.1% have one here.
# EBV LMP1 NFkB: Epstein-Barr LMP1 NF-kappaB reporter inhibition | LMP1-induced NF-kappaB luciferase reporter cells, luminescence | inhibition, % at 12.5 µM | 350,000 compounds, 0.69% hits | AID 504558; in the data active means inhibition above about 41%; inconclusive means no clear call, values can overlap the other calls;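 further: 0% = neutral control wells and 100% = reference inhibitor control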
# TRPM1 prom inh: MITF TRPM1 promoter inhibition in SK-MEL-5 cells. SK-MEL-5 TRPM1 promoter luciferase, 24 h. inhibition, % at 12.5 µM. 330,000 compounds, 0.83% hits. AID 488899;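 active means mean inhibition across replicates of 60% or more, whatever share of single replicates reaches that level; inconclusive means some that reach 60%, reason not given; inactive means mean inhibition across replicates below 60%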
# TROY signal inh: blocks TROY-dependent signaling in reporter cells; inhibition, % at 10 µM; AID 1347056; 360,000 compounds, 0.98% hits; Q293 LMP1-TROYcd NF-kB luciferase reporter, 4 h;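 active means compounds whose plate-normalised and pattern-corrected inhibition of the luciferase reporter signal at the single screening dose is 50% or more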
# TWEAK Fn14 block: blocks TWEAK-Fn14 interaction in a reporter cell assay. TWEAK-stimulated Fn14 reporter cells, luciferase luminescence, 8 h. inhibition, % at 10 µM. 360,000 compounds, 2% hits; in the data active means inhibition above about 50%
# Shn3 3UTR inh: inhibitors of Schnurri-3 3'UTR reporter in osteoblasts. Clone20 osteoblast Shn3 3'UTR firefly luciferase, 24 h. inhibition, % at 12.5 µM. 360,000 compounds, 0.52% hits. AID 588674;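 active means mean inhibition of at least 75% with every replicate also reaching 75%; inconclusive means mean inhibition at least 75% but some replicate below; inactive means mean inhibition below 75%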;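 further: 0% = median of neutral control wells and 100% = pilot-screen positive control compound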
# Peg3 prom inh: inhibitors of Peg3 promoter. 360,000 compounds, 1.7% hits. HeLa PEG-Prom luciferase reporter, luminescence, overnight. AID 588405. inhibition, % at 20 µM;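 active means inhibition of at least 50% at 20 µM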
# Numbers without * were called inactive; ? = inconclusive; nt = no result given.
SMILES,EBV LMP1 NFkB,TRPM1 prom inh,TROY signal inh,TWEAK Fn14 block,Shn3 3UTR inh,Peg3 prom inh
CCS(=O)(=O)c1c([N+](=O)[O-])ncn1C,-4,8,7,18,-15,60*
COc1ccc(C2=NO[C@@](CC(=O)O)(C(=O)Nc3ccc4c(c3)OCCO4)C2)cc1,-3,-16,55*,43,-21,-19
Cc1ccc(NC(=O)c2cc(N3C(=O)C=CC3=O)ccc2N2CCOCC2)cc1Cl,1,78*,-13,-1,76,93*
COC(=O)c1sccc1NC(=O)c1cc(-c2cc(C)ccc2C)nc2ccccc12,9,9,6,32,20,38
CC[n+]1c(C)sc2c3ccsc3ccc21,2,7,16,-4,-9,18
CCOC(=O)c1cnc(-n2nc(C)cc2C)nc1Nc1ccc(O)cc1,56*,71*,51*,30,75,24
COc1ccc(-c2csc(/C(C#N)=C\c3ccc(OC)c([N+](=O)[O-])c3)n2)cc1,-7,-8,-10,-32,11,6
N#CC(C#N)=NNc1ccc(S(=O)(=O)N2CCCC2)cc1,17,-3,55*,51*,-10,8
CC(Nc1nc(N2CCCCC2)nc2ccccc12)c1ccccc1 (stereo not drawn),-3,6,4,-42,44,68*
Cc1c(/C=N/NC(=O)c2sc3ccccc3c2Cl)cnn1C,0,-8,-60,8,-2,12
Oc1ccc(-c2cnc3ccccc3n2)cc1,3,-99,-57,3,-62,-217
CN(C)C(=O)c1ccc(-n2nc(C(F)(F)F)c3c2CCCC3)cc1,-1,-8,nt,59*,22,5
Cc1cccc2sc(N(CCCN(C)C)C(=O)c3ccc(C(=O)c4ccccc4)cc3)nc12,2,-14,-23,22,9,86*
COc1ccc(-c2oc3ncnc(NCCN4CCOCC4)c3c2-c2ccc(OC)cc2)cc1,48*,1,16,33,66,51*
Cc1ccnc(NC(=O)c2ccc3c(c2)NC(=O)C(C)S3)c1 (stereo not drawn),13,-40,44,67*,8,-134
O=C(NC(c1ccc(-c2ccccc2)cc1)c1cnccn1)C1CCN(Cc2ccc(Oc3ccccc3)cc2)CC1 (stereo not drawn),nt,nt,16,-10,20,56*
COc1cccc(/C=N/N2CCN(C3c4ccccc4-c4ccccc43)CC2)c1O,2,-4,-1,20,-11,15
COc1ccc(-n2ncc3c(N4CCN(Cc5ccccc5)CC4)ncnc32)cc1,-1,-8,61*,81*,-7,103*
CCOC(=O)C1(Cc2cccc(OC)c2)CCCN(C(=O)c2ccc(OC)o2)C1 (stereo not drawn),-29,-86,-96,98*,-63,-217
N#C/C(=N\Nc1ccc(S(=O)(=O)N2CCCCCC2)cc1)C(N)=S,-3,-4,49,68*,-56,-4
Cc1nc(NC(=O)c2ccccc2)sc1-c1csc(NCCc2ccccc2)n1,10,5,-38,54*,-12,-26
O=[N+]([O-])c1ccc(/C=N/Nc2cc(Cl)nc(-c3ccccc3)n2)cc1,85*,14,-8,-63,5,11
Cc1cc2cc(C)c(NCCNC(=O)c3cccs3)nc2cc1C,3,-1,13,-32,22,25
O=C1NC[C@H](c2ccccc2)OC(=O)[C@@H](Cc2ccc(F)cc2)CC/C=C/C[C@H]1CC(=O)N(CCO)Cc1ccccc1,-3,26,20,20,34,59*
Cc1ccccc1-c1nc(SCc2cccnc2)c2c(=O)n(C)c(=O)n(C)c2n1,-10,5,19,-1,1,64*
SMILES,EBV LMP1 NFkB,TRPM1 prom inh,TROY signal inh,TWEAK Fn14 block,Shn3 3UTR inh,Peg3 prom inh
C/C(=N\NC(=S)NC1CCCCC1)c1ccc(Cl)c(Cl)c1,-3,11,41,62*,-26,-14
COc1ccc(-c2cc(C(F)(F)F)nc(S(=O)(=O)CCC(=O)N3CCOCC3)n2)cc1,-5,19,49,75*,5,103*
Cc1oc(-c2ccc(Cl)cc2)nc1CN1CCC(C(=O)NCCCN2CCOCC2)CC1,-12,4,-2,22,0,-7
CC1CN(C(=O)CN(C)S(=O)(=O)c2ccc3ccccc3c2)CC(C)O1 (stereo not drawn),-2,7,-1,0,0,-5
Cc1ccc(S(=O)(=O)N2c3ccccc3OCC2c2ccccc2)cc1 (stereo not drawn),2,7,16,63*,76,34
Cc1c(C(=O)N2CCOCC2)sc(NC(=O)C(C)C)c1C#N,-9,7,-7,8,-11,-3
COCCNC(=O)c1c(N)n(/N=C/c2ccc(F)cc2)c2nc3ccccc3nc12,nt,nt,2,16,-1,19
Cc1cc(C)c(Cc2c(C)nc3c(C(=O)NCc4ccco4)cnn3c2C)c(C)c1,12,21,88*,73*,62,14
Cc1cc(C)nc(Nc2cccc(Cl)c2)n1,0,-42,-22,-4,-7,-48
Cc1cnc(C)c(Nc2nc(C(N)Cc3ccc(C(F)(F)F)cc3)cs2)n1 (stereo not drawn),nt,nt,0,-13,48,108*
Cc1ccc(S(=O)(=O)Nc2ccccc2-c2ccccc2NS(=O)(=O)c2ccc(C)cc2)cc1,6,7,52*,-1,-4,33
Cc1ccc(-n2cc(CNCCc3cscn3)c(-c3ccc(F)cc3)n2)cc1,8,46,-10,1,31,-23
O=S(=O)(c1ccc2c(c1)OCCO2)N1CCN(c2ncnc3sccc23)CC1,19,3,23,23,89*,26
O=C(CCc1nnc2ccc(N3CCCC3)nn12)Nc1cc(F)ccc1F,-2,-14,21,-6,6,-7
CCN1C[C@@H]2[C@@H]3C(=O)N(Cc4ccccc4)C(=O)[C@@H]3[C@](C)(C1=O)N2C(=O)c1ccc(Br)cc1,-1,2,7,-3,13,7
CCCCOCCCNC(=S)Nc1ccc(S(=O)(=O)N2CCOCC2)cc1,8,0,17,-3,10,13
O=C(O)c1cc2nc3c(c(C(F)(F)F)n2n1)CCCC3,7,2,12,13,8,2
COc1ccc(NC(=O)COC(=O)c2c3c(nc4ccccc24)CCCC3)cc1Cl,29,-11,53*,65*,16,26
COc1ccc(CCNc2ccc(C(CC(N)=O)NC(=O)c3cc(OC)ccc3OC)cc2[N+](=O)[O-])cc1 (stereo not drawn),4,5,-14,-2,2,2
O=C(COC(=O)C1CCN(c2ccc(C(F)(F)F)cn2)CC1)Nc1cccc(F)c1,-3,-4,-7,-26,-19,-12
CCOc1ccccc1CNC(=O)C1CCN(c2nnc(C)c3c(C)n(-c4ccc(C)cc4)nc23)CC1,-1,96*,-28,-13,41,97*
Cc1ccc(NS(=O)(=O)c2cc([N+](=O)[O-])ccc2NNC(=S)Nc2cc(C)ccc2C)c(C)c1,16,37,53*,68*,74,38
CC1CCc2cc(F)ccc2N1C(=O)c1cccnc1 (stereo not drawn),6,13,-11,4,6,4

# Bioassay records deposited in PubChem by several laboratories.
